Out of some 52,000 compounds screened, about 4,300 (8.3%) were called active. Only a selection was taken, and actives are over-represented in it overall. A number with no mark means an inactive call. Rule as the data show it: active = survival mostly below about 52% (no sharp cut-off); inactive = mostly above about 56%.
The compounds below were run on DeltatarO mutant (assay: S. aureus survival, RN4220 and DeltatarO strains – OD600, teichoic acid synthesis inhibitors, primary screen (AID 463173)). Conditions: S. aureus RN4220 wild type/DeltatarO growth, OD600, 18 h, hits give low values, screened at 18.75 µg/mL (by protocol).

Point of comparison: `Cc1cc(C)c2sc(N(Cc3cccnc3)C(=O)CCS(=O)(=O)c3ccccc3)nc2c1`, survival 89%. Against it:
- Cc1ccc(NC(=O)c2sc3ncnc(N(C)C4CCCCC4)c3c2C)cc1 — higher, 144%
- CCOc1ccc(CCNC(=O)c2ccc3nc(CC)c(CC)nc3c2)cc1 — higher, 91%
- CN(C)C(=O)CSc1ccc(-c2ccc(F)cc2)nn1 — higher, 92%
- CC(C)Oc1ccc(C(=O)Nc2nnc3n2CCS3)cc1 — higher, 124%
- Cc1cccc(NC(=O)NC2CC3CCCC(C2)N3CC(C)C)c1 (stereo not given) — higher, 94%
- CC(C)C(NS(=O)(=O)c1ccc2c(c1)oc(=O)n2C)C(=O)NCCc1ccccc1 (stereo not given) — the same, 89%
- COc1ccc(C(=O)Nc2ccc(N3CCOCC3)c(C(F)(F)F)c2)cc1OC — higher, 91%
- Cc1oc2ccc(O)c(CN3CCN(C)CC3)c2c1C(=O)Nc1cccc(C(F)(F)F)c1 — lower, 81%
- Cc1oc2ccc(O)c(CN3CCCC3)c2c1C(=O)Nc1cccc(Cl)c1C — lower, 71%
- Cc1oc2ccc(O)c(CN3CCN(Cc4ccccc4)CC3)c2c1C(=O)Nc1cccc(Cl)c1C — lower, 72%
- Cc1oc2ccc(O)c(CN(C)Cc3ccccc3)c2c1C(=O)Nc1ccccc1 — higher, 92%
- CCOC(=O)c1ccccc1NC(=O)c1c2c(nc3ccccc13)C(=O)N(C1CCCCC1)C2 — lower, 75%
- CC(C)C1N=C2c3ccccc3N=C(SCC(=O)NCc3ccc(F)cc3)N2C1=O (stereo not given) — lower, 73%
- O=C(Cn1ccn(-c2ccc(F)cc2)c(=O)c1=O)Nc1ccc(F)cc1 — lower, 60%
- COc1cc(NC(=O)Cn2ccn(Cc3ccccc3OC)c(=O)c2=O)cc(OC)c1 — lower, 52%
- Cc1ccc(Cn2ccn(CC(=O)Nc3c(C)cc(C)cc3C)c(=O)c2=O)cc1 — lower, 47%
- CCc1ccc(NC(=O)Cn2ccn(-c3ccc(OC)cc3)c(=O)c2=O)cc1 — lower, 67%
- COc1ccccc1NC(=O)Cn1ccn(-c2cc(C)cc(C)c2)c(=O)c1=O — lower, 55%
- COc1ccc(NC(=O)Cn2ccn(-c3ccccc3)c(=O)c2=O)cc1 — lower, 52%
- COc1ccc(NC(=O)CC2C(=O)N(c3ccc(C)cc3)C(=O)N2CCc2ccccc2)cc1 (stereo not given) — lower, 62%
- Cc1ccc(-c2cn3c(n2)sc2cc(C(=O)NCCCc4ccccc4)ccc23)c(C)c1 — lower, 48%
- O=C1N(c2ccccc2)C(=O)N(c2ccccc2)C2c3ccccc3C=CN12 (stereo not given) — higher, 100%
- CCOC(=O)c1ccccc1NC(=O)Nc1cc2c(cc1N1CCCC1)n(C)c(=O)n2C — higher, 108%
- CCc1nc2ccc(C(=O)NCCc3ccc(OC)c(OC)c3)cc2nc1CC — lower, 88%
- CCOc1ccc(NC(=O)c2c(NC(=O)c3cccc(C)c3)sc3c2CCC3)cc1 — higher, 160%
- Cc1cccc(NC(=O)c2c(N)sc3c2CCC(C)C3)c1 (stereo not given) — lower, 59%
- Cc1cccc(NC(=O)c2c(NC(=O)c3ccccc3)sc3c2CCC3)c1 — lower, 72%
- Cc1cccc(NC(=O)c2c(NC(=O)c3ccccc3)sc3c2CCCC3)c1 — lower, 61%
- O=C(Cc1ccccc1)Nc1sc2c(c1C(=O)Nc1cccc(Cl)c1)CCCCC2 — lower, 65%
- O=C(Nc1sc2c(c1C(=O)Nc1cccc(Cl)c1)CCCC2)c1cccs1 — higher, 159%
- O=c1n(Cc2ccc(F)cc2Cl)c2ccccc2c2nc(-c3ccccc3)nn12 — higher, 125%
- O=S(=O)(c1ccc(-c2cnc(C3CC3)o2)cc1)N1CCN(c2cccc(Cl)c2)CC1 — lower, 75%
- COc1ccc(Br)cc1CNC(=O)C1COc2ccccc2C1 (stereo not given) — lower, 49%
- CCOc1ccccc1C(=O)Oc1c(Sc2ccccc2)c(C)nn1C(C)(C)C — higher, 91%
- COc1ccc(C(=O)Oc2c(Sc3ccc(C)cc3)c(C)nn2C(C)(C)C)cc1OC — higher, 115%
- COc1ccc(C(=O)Oc2c(Sc3ccc(C)cc3)c(C)nn2C(C)(C)C)c(OC)c1 — lower, 49%
- COc1ccccc1C(=O)Oc1c(Sc2ccccc2)c(C)nn1C(C)(C)C — lower, 87%
- Cc1oc2cc3oc(=O)c(CCC(=O)NCCc4ccccc4F)c(C)c3cc2c1C — higher, 94%
- O=S(=O)(c1ccc2oc(-c3cccnc3)nc2c1)c1ccc2oc(-c3cccnc3)nc2c1 — lower, 64%
- CCOC(=O)c1c(-c2ccc(C)cc2C)csc1NC(=O)c1ccccc1Cl — lower, 47%
- CC(C)c1ccc(C2N3CC4(C)CN2CC(c2ccccc2)(C3)C4=O)cc1 (stereo not given) — lower, 80%
- CC(C)NC(=O)C1CC(=O)N(c2ccc(Oc3ccccc3)cc2)C1 (stereo not given) — lower, 87%
- CSc1ncc(Cl)c(C(=O)Nc2ccc(S(=O)(=O)N3CCC(C)CC3)cc2)n1 — lower, 62%
- O=C(Cn1ccn(-c2ccc(F)cc2)c(=O)c1=O)Nc1ccccc1C(F)(F)F — lower, 50%
- COCC(=O)Oc1c(Sc2ccc(C)cc2)c(C)nn1C(C)(C)C — lower, 78%
- CCC(=O)Oc1c(Sc2ccc(Cl)cc2)c(C)nn1C(C)(C)C — lower, 78%
- O=C(CC1Nc2ccccc2NC1=O)Nc1cccc2ccccc12 (stereo not given) — higher, 93%
- O=C(NCc1ccc(Cl)cc1)c1ccc(Cn2c(=O)c3cccn3c3cccnc32)cc1 — lower, 49%
- CN(C)c1ccc(CNC(=O)c2ccc(Cn3c(=O)c4cccn4c4cccnc43)cc2)cc1 — lower, 60%
- CC(C)Oc1ccc(CNC(=O)c2ccc(Cn3c(=O)c4cccn4c4cccnc43)cc2)cc1 — lower, 55%
- O=C(NCCc1ccccc1)c1ccc(Cn2c(=O)c3cccn3c3cccnc32)cc1 — lower, 51%
- Cc1ccc(CCNC(=O)c2ccc(Cn3c(=O)c4cccn4c4cccnc43)cc2)cc1 — lower, 52%
- COc1ccc(CNC(=O)c2ccc(Cn3c(=O)c4cccn4c4cccnc43)cc2)cc1OC — lower, 67%
- O=C(NCc1ccccc1Cl)c1ccc(Cn2c(=O)c3cccn3c3cccnc32)cc1 — higher, 103%
- CCCNC(=O)c1ccc(Cn2c(=O)c3cccn3c3cccnc32)cc1 — lower, 52%
- O=C(NCCc1ccccc1)C(=O)Nc1cccc(Br)c1 — lower, 68%
- Cc1ccc2c(CC(=O)Nc3nnc(C(C)C)s3)coc2c1C — higher, 101%
- CC(C)c1ccc(CN(C(=O)c2cc3ccccc3oc2=O)C2CCS(=O)(=O)C2)cc1 (stereo not given) — lower, 51%
- CCCCOC(=O)c1ccc(NC(=O)c2ccc3c(c2)CCCN3S(C)(=O)=O)cc1 — higher, 96%
- C=CCC1N(c2ccccc2)C(=O)C2C(C(=O)O)C3C=CC21O3 (stereo not given) — higher, 103%
- [O-][n+]1onc2c1CCC1N(O)C(c3ccccc3)CC21O (stereo not given) — lower, 80%
- O=C(CCSCc1ccc(Cl)cc1)N1CCN(c2ccccc2F)CC1 — lower, 77%
- CC1=C(C(=O)Nc2cc(C)ccc2C)C2(CCCCCC2)OC1=O — the same, 89%
- Cc1ccccc1NC(=O)C(=O)NCC1(c2ccccc2)CCCC1 — lower, 73%
- O=C(Cn1c(=O)n(-c2ccccc2Cl)c(=O)c2sc3ccccc3c21)NC1CCCCC1 — higher, 109%
- O=C(NCc1ccccc1)c1ccc(Cn2c(=O)c3cccn3c3cccnc32)cc1 — higher, 108%
- COc1ccc(CCNC(=O)CCn2c(=O)c3cccn3c3cccnc32)cc1OC — lower, 82%
- CCOc1ccc(CCNC(=O)c2ccc(Cn3c(=O)c4cccn4c4cccnc43)cc2)cc1 — higher, 93%
- CCc1ccc(CNC(=O)c2ccc(Cn3c(=O)c4cccn4c4cccnc43)cc2)cc1 — lower, 67%
- CCc1ccccc1NC(=O)Cn1c(=O)nc(-c2ccccc2)c2ccccc21 — higher, 90%

With `Cc1oc2ccc(O)c(CN(C)Cc3ccccc3)c2c1C(=O)Nc1cccc(C(F)(F)F)c1` the survival was 6% (active).
For `Cc1oc2ccc(O)c(CN(C)Cc3ccccc3)c2c1C(=O)Nc1cccc(Cl)c1C`, the survival was 11% (active).
In the case of `COc1ccccc1Cn1ccn(CC(=O)Nc2c(C)cc(C)cc2C)c(=O)c1=O`, the survival is reported as 41% (active).
`CCc1ccc(NC(=O)Cn2ccn(Cc3ccccc3OC)c(=O)c2=O)cc1` was tested, and the survival was 46% (active).
In the case of `Cc1ccc(NC(=O)Cn2ccn(-c3ccccc3)c(=O)c2=O)cc1`, the survival is reported as 56% (active).
In the case of `Cc1cccc(NC(=O)c2c(NC(=O)C(F)(F)F)sc3c2CCCCC3)c1`, the survival is reported as -3% (active).
`O=C(Nc1cccc(Cl)c1)c1c(NC(=O)C(F)(F)F)sc2c1CCCC2` was tested, and the survival was -2% (active).
With `Cc1cccc(NC(=O)c2c(Br)sc3c2CCCC3)c1` the survival was 3% (active).
`Cc1ccccc1C(=O)Oc1c(Sc2ccccc2)c(C)nn1C(C)(C)C` was tested, and the survival was 21% (active).
With `COc1cccc(C(=O)Oc2c(Sc3ccc(C)cc3)c(C)nn2C(C)(C)C)c1OC` the survival was 21% (active).
In the case of `Cc1nn(C(C)(C)C)c(OC(=O)C(C)(C)C)c1Sc1ccccc1`, the survival is reported as -10% (active).
In the case of `Cc1ccc(Sc2c(C)nn(C(C)(C)C)c2OC(=O)C(C)(C)C)cc1`, the survival is reported as -10% (active).
In the case of `Cc1ccc(Sc2c(C)nn(C(C)(C)C)c2OC(=O)CC(C)C)cc1`, the survival is reported as -9% (active).
`CCOc1cc(CNC(=O)c2ccc(Cn3c(=O)c4cccn4c4cccnc43)cc2)ccc1OC` was tested, and the survival was 52% (active).
`O=C(NCCc1ccc(Cl)cc1)c1ccc(Cn2c(=O)c3cccn3c3cccnc32)cc1` was tested, and the survival was 43% (active).
`COc1ccc(CNC(=O)c2ccc(Cn3c(=O)c4cccn4c4cccnc43)cc2)c(OC)c1` was tested, and the survival was 58% (active).
For `CCOc1ccccc1CNC(=O)c1ccc(Cn2c(=O)c3cccn3c3cccnc32)cc1`, the survival was 44% (active).
`COc1ccc(CCNC(=O)c2ccc(Cn3c(=O)c4cccn4c4cccnc43)cc2)cc1OC` was tested, and the survival was 48% (active).
`Cc1cccc(CNC(=O)c2ccc(Cn3c(=O)c4cccn4c4cccnc43)cc2)c1` was tested, and the survival was 48% (active).

From PubChem BioAssay AID463173 (ICCB-Longwood Screening Facility, Harvard Medical School, 2010)
